Measured values as given in PubChem BioAssay (EPA / NIEHS).
Values joined by “and” are separate entries in the source; they are usually repeats but may differ in a detail not shown here. Equal entries are not always repeated. Records with an inconclusive call do not appear. More than one record can exist for a structure, and the calls need not agree. Active and inactive are the calls of the source. The calls were made as follows: active = hit-call score of the fitted dose curve at least 0.9, where 1 is the maximum; inconclusive = response in the unintended direction; inactive = score below 0.9.

These molecules were tested against PGR (gene 5241) (UniProt P06401) (assay: NVS_NR_hPR: NovaScreen (NVS) Nuclear Receptor Binding Assay for human Progestron Receptor (PR) (AID 2283360);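 also: active means loss of bound radioligand signal versus DMSO baseline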).
PGR (gene 5241), sequence (P06401 whole entry, looked up): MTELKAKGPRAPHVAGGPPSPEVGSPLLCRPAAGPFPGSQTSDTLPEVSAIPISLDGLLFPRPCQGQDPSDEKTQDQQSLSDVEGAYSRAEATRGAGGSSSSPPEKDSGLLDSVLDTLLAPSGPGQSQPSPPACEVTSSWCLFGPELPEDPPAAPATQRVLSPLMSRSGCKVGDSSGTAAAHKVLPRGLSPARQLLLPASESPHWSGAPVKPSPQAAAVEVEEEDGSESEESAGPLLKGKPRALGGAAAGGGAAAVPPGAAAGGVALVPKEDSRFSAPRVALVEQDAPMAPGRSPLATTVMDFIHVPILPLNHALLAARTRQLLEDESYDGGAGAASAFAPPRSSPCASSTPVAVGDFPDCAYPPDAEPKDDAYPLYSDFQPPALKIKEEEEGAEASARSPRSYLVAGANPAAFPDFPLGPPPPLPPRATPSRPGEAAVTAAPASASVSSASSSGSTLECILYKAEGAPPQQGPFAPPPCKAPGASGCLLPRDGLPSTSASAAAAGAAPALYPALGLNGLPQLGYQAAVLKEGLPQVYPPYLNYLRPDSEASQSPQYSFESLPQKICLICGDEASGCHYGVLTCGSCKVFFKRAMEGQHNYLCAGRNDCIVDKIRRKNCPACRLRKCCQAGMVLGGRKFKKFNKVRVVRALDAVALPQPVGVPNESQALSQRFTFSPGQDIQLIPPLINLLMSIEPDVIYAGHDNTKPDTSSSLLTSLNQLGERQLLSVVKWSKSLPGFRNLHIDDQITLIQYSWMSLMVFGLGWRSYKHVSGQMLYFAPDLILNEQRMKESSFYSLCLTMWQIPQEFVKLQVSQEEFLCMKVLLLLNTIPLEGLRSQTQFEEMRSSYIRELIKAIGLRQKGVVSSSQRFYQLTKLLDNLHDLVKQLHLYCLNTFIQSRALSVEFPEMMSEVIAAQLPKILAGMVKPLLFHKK
Experimental: NVS_NR_hPR is a biochemical, single-readout assay that uses extracted gene-proteins from T47D in a cell-free assay. Measurements were taken 18 hours after chemical dosing in a 96-well plate.NVS_NR_hPR is one of one assay component(s) measured or calculated from the NVS_NR_hPR assay. It is designed to make measurements of radioligand binding, a form of binding reporter, as detected with scintillation counting signals by Lysate-based radiodetection technology.Data from the assay component NVS_NR_hPR was analyzed into 1 assay endpoint. This assay endpoint, NVS_NR_hPR, was analyzed in the positive analysis fitting direction relative to DMSO as the negative control and baseline of activity. Using a type of binding reporter, loss-of-signal activity can be used to understand changes in the binding as they relate to the gene PGR. Furthermore, this assay endpoint can be referred to as a primary readout, because the performed assay has only produced 1 assay endpoint. To generalize the intended target to other relatable targets, this assay endpoint is annotated to the nuclear receptor intended target family, where the subfamily is steroidal.
Binding assays used specific radioligands (tritiated, iodinated) with non-radioactive competitive displacement ligands in agonist or antagonist protocols (as indicated) and various reference compounds and inhibitors to titrate specific binding to receptors and transporters. Most enzyme assays (CYPs, kinases, phosphatases, proteases, HDACs) used recombinant protein and specific substrates (fluorescence mostly, some colorimetric and radioactive) and inhibitors, followed by a biochemical separation of substrate and product. All assays for the biochemical HTS were initially run in duplicate at a single concentration (10 uM for CYP450 assays and 25 uM for all others). […] Each assay was run with positive and negative controls, and concurrent controls on every plate. The follow-up (secondary) screen tested active chemical-pairs in concentration series, as well as a few additional assays not tested in the primary screen, some selected negative inactives, and several cases re-run in the concentration series for confirmatory purposes.
In the case of CC(C)(c1ccc(O)cc1)c1ccc(O)cc1, the outcome is reported as “inactive” and the AC50 is reported as 11.2 µM (active) and 8.49 µM (active). For C[C@]12C[C@H](O)[C@H]3[C@@H](CCC4=CC(=O)CC[C@@]43C)[C@@H]1CC[C@@H]2C(=O)CO, the AC50 was 0.403 µM (active). For Oc1ccc(C(c2ccc(O)cc2)C(Cl)(Cl)Cl)cc1, the AC50 was 6.82 µM (active). With N#CSCSc1nc2ccccc2s1 the outcome was “inactive”. For CCCCC(CC)CN1C(=O)C2C3C=CC(C3)C2C1=O (stereo not drawn), the outcome was “inactive”. In the case of CC1(C)C(C=C(Cl)Cl)C1C(=O)OCc1cccc(Oc2ccccc2)c1 (stereo not drawn), the outcome is reported as “inactive”. With O=C(c1ccc(O)cc1O)c1ccc(O)cc1O the AC50 was 11.2 µM (active). For CCCN(CCC)C(=O)SCC, the outcome was “inactive”. In the case of c1ccc(Nc2ccccc2)cc1, the outcome is reported as “inactive”. With Cc1nn(C)c(Oc2ccccc2)c1C=NOCc1ccc(C(=O)OC(C)(C)C)cc1 the outcome was “inactive”. For CCCCOCCOCCOCc1cc2c(cc1CCC)OCO2, the outcome was “inactive”. With O=C(O)C1(C(=O)Nc2ccc(Cl)cc2Cl)CC1 the outcome was “inactive”.
